BAZ2B block = blocks human BAZ2B; Q9UIF8; AlphaScreen BAZ2B-H3K14Ac peptide displacement; Potency, µM (highest dose often 114 µM), hits mostly inhibitors; hit rate 4.4% among 360,000; also: nearly all actives have a fitted effect of over 60% in size
Target sequence (Q9UIF8 whole entry, looked up): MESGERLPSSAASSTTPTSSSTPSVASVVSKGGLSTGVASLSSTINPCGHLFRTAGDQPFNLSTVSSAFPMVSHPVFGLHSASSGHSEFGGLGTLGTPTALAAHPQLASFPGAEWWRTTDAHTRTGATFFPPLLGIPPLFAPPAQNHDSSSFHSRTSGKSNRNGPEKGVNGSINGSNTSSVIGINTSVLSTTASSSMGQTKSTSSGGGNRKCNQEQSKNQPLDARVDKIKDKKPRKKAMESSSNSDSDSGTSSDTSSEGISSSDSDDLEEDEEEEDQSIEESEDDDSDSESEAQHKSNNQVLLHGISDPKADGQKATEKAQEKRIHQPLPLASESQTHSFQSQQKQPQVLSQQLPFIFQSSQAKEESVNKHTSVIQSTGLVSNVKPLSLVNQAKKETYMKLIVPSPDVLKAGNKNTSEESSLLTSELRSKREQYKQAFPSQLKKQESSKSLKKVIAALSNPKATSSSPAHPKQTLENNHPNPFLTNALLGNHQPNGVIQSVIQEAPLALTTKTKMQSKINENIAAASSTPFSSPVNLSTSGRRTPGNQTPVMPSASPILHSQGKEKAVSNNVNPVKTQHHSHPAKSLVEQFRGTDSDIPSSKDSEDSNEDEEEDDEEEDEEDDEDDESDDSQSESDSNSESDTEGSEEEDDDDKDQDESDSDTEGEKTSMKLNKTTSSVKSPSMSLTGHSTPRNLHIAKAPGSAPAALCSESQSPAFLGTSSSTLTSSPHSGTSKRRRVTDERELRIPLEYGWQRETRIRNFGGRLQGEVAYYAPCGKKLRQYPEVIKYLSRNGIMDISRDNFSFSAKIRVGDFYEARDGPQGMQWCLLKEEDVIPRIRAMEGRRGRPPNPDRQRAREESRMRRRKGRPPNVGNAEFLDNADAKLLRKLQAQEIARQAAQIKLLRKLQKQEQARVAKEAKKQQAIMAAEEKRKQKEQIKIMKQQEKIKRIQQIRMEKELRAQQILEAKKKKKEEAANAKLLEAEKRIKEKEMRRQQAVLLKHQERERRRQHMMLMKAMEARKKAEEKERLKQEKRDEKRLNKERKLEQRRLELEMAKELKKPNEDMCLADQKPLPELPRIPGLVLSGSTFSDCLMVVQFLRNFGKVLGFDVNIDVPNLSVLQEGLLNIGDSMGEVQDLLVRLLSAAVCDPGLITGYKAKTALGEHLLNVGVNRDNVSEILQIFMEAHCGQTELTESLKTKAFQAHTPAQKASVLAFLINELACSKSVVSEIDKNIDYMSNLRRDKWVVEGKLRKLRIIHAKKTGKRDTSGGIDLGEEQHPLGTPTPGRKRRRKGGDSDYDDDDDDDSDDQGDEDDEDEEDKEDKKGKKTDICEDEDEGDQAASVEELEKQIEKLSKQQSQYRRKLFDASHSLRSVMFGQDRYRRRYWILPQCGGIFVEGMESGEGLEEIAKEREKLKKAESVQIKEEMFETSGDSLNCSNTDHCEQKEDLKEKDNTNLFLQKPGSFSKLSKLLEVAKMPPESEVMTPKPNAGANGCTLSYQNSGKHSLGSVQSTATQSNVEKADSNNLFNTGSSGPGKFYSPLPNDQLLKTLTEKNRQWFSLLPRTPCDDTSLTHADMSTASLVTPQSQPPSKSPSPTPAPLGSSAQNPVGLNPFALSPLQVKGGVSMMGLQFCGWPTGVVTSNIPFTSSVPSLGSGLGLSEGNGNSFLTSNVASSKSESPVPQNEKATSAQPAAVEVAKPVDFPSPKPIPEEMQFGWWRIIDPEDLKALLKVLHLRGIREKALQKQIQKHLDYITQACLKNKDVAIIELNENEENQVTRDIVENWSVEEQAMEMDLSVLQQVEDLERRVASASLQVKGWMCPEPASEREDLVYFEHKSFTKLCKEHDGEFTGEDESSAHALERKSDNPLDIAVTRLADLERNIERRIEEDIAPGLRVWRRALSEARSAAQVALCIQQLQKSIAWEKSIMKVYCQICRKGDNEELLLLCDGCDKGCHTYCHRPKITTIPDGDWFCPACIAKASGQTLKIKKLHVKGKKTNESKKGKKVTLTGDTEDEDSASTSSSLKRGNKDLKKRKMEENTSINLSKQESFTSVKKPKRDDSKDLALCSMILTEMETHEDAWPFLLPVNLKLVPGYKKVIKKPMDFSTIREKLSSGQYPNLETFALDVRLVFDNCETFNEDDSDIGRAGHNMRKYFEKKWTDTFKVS
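Complex of BAZ2B and biotin-H3K14Ac (50 nM apiece) forms over 30 min at RT, then faces library compounds up to 110 uM for another 30 min; AlphaScreen beads added, 20 min dark incubation, luminescence read.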
HP1b chromo inh = blocks HP1-beta chromodomain binding to methylated histone tails. P83916. AlphaScreen HP1-beta / biotin-H3K9me3 peptide binding. Potency, µM (series often up to 114 µM), most hits filed as inhibitors. hit rate 0.56% among 390,000. AID 540317; also: nearly all actives have a fitted effect of over 70% in size
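HP1-beta protein (50 nM final) preincubated 30 min at room temperature with biotinylated H3(1-18)K9me3 peptide (50 nM) in PBS pH 7.4, 0.01% Tween-20, then compound added for 30 min. AlphaScreen streptavidin donor/nickel chelate acceptor beads (10 ug/mL final), 30 min dark, luminescence read.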
PI5P4K alpha inh = inhibitors of human PI5P4K alpha. P48426. PI5P4Kalpha enzyme, ADP-Glo luminescence, 60 min; hits give low values. max response, %. hit rate 1.2% among 330,000; active = max response of -50% or lower; inconclusive = between -30% and -50%; inactive = -30% or higher; also: value at the top dose of about 77 µM
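Controls without substrate or without enzyme flank wells where PI5P4Kalpha converts substrate using 5 microM ATP (final). Incubation lasts 60 minutes at room temperature; ADP formed is read by ADP-Glo luminescence.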
KAT2A inh = GCN5L2 (KAT2A) acetyltransferase inhibition. GCN5L2 HAT assay, ThioGlo1 CoA-SH fluorescence. Potency, µM (highest dose often 58.9 µM), actives largely listed as inhibitors. hit rate 0.21% among 390,000. AID 504327
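Enzyme at 20nM final was mixed with library compounds for 15 min at room temperature. Peptide H3(1-25) at 75uM, acetyl-CoA at 70uM and ThioGlo1 at 50uM were then added. Plates were read immediately and after 20 min (Ex340nm/Em540nm).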
JMJD2A Tudor inh = JMJD2A Tudor domain (human) inhibition; O75164; AlphaScreen JMJD2A-Tudor / H3K4me3 peptide binding; Potency, µM (titrated, usually from 114 µM), usual class: inhibitors; hit rate 4.4% among 390,000; AID 504339; also: nearly all actives have a fitted effect of over 50% in size
PLK1 PBD inh = PLK1 (human) polo-box domain binding inhibition; AID 720504; hit rate 2.8% among 360,000; P53350; Plk1 PBD binding of FITC phosphopeptide, fluorescence polarization; Potency, µM, most hits filed as inhibitors; also: series mostly up to about 57 µM; nearly all actives have a fitted effect of over 65% in size
A number is an active result; i = inactive; ? = inconclusive; nt = no result shown; [ ] = dose if it differs, or a comment. Sampled rows, rich in hits. Any-hit rate of the full collection: about 7%. Unless noted, calls follow the shape of the dose curve; as a rule, active = well fitted curve in the direction sought with a large enough effect; inconclusive = small, poorly fitted or top-dose-only effect, or another doubt; inactive = no such curve, though single readings can be large; an effect the other way counts as inactive or inconclusive.

SMILES	BAZ2B block	HP1b chromo inh	PI5P4K alpha inh	KAT2A inh	JMJD2A Tudor inh	PLK1 PBD inh
CCCCn1c(N)c(N(Cc2ccccc2OC)C(=O)COc2ccc(C)cc2)c(=O)[nH]c1=O	i	i	i	i	i	i
O=C(NC1CC1)C1CC(=O)N(c2cccc(Cl)c2)C1 (configuration not stated)	i	i	i	?	i	i
CC1(C)CC(Nc2ccc(Nc3ccccc3)cc2)CC(C)(C)N1	35µM	?	i	i	45µM	i
O=C(NCc1ccccc1)C(c1ccc(C(F)(F)F)cc1)n1c(=O)c(-c2ccco2)nc2ccccc21 (configuration not stated)	nt	nt	?	nt	nt	i
COc1cc2cnc(-c3ccccc3)c(-c3cccc(C(F)(F)F)c3)c2cc1OC	56µM	i	i	i	i	i
CCn1c(=O)c(=O)[nH]c2cc(C(=O)NC3CCCC3)ccc21	i	i	i	i	13µM	30µM
CN(C)c1ccc(CNC(=O)CN2C(=O)CCn3nc(-c4cn(C)c5ccccc45)cc32)cc1	45µM	i	nt	i	50µM	nt
CCC(C)(C)c1ccc(CC(C)CN2C[C@@H](C)O[C@@H](C)C2)cc1 (some centres not stated)	nt	nt	nt	i	nt	nt
Cc1cccc(Nc2nc(-c3c(C)nc4ccccn34)cs2)c1	i	i	nt	i	i	i
N/C(=N\OC(=O)C12CC3CC(CC(C3)C1)C2)c1ccccn1	i	i	i	i	i	i
COc1cccc(NC(=O)Cc2ccccc2)c1	i	i	i	i	i	i
COc1ccc(CNC(=O)C[C@H]2C[C@H](C(=O)N3CCCCC3)[C@@]3(C)c4[nH]c5ccc(Cl)cc5c4CCN3C2=O)cc1OC	nt	i	i	i	56.2µM	i
Cc1ccccc1OC(=O)c1cccc(S(=O)(=O)N2CCN(C)CC2)c1	i	i	i	i	i	i
COCCC1CCCCN1C(=O)c1ccc(OC2CCN(C(C)=O)CC2)c(OC)c1 (configuration not stated)	i	i	i	i	i	i
O=C(NCc1ccc(F)cc1)C(=O)NCC(c1cccs1)S(=O)(=O)c1cccs1 (configuration not stated)	i	i	nt	i	i	nt
COc1cccc(NS(=O)(=O)c2ccc3c(c2)NC(=O)C(C)S3)c1 (configuration not stated)	i	i	i	i	i	i
COc1ccc(CN(CC(=O)NCc2ccc(F)cc2)C(=O)c2csnn2)cc1	i	i	i	i	i	i
CCN1/C(=C/c2ccc3cc(C)ccc3[n+]2CC)Sc2cc(C)ccc21	39.8µM	i	i	i	?	i
CCc1nnc(NC(=O)CSc2nnc(C(C)NC(=O)c3ccccc3F)n2C)s1 (configuration not stated)	i	i	i	i	i	i
O=C(N/N=C/c1cc(Br)ccc1O)c1ccncc1	20µM	i	i	i	28µM	i
c1ccc(-c2nc(-c3ccccn3)nc(-c3ccccn3)n2)nc1	i	i	i	i	i	i
O=C(CSCc1ccco1)N1CCc2ccccc21	i	i	i	i	i	i
Cc1oc2c(c1C(=O)c1ccccc1)C(=O)C(=O)c1ccccc1-2	45µM	i	i	i	?	?
Cc1cc(C)c2c(c1)/C(=N/Nc1ccc(S(N)(=O)=O)cc1[N+](=O)[O-])CCC2	i	i	i	i	i	i
S=c1[nH]c(-c2ccccc2)cn1/N=C/c1ccncc1	i	i	i	i	0.71µM	?
SMILES	BAZ2B block	HP1b chromo inh	PI5P4K alpha inh	KAT2A inh	JMJD2A Tudor inh	PLK1 PBD inh
O=C(CCCN1C(=O)/C(=C/c2ccco2)SC1=S)Nc1cccc(C(=O)O)c1	45µM	?	-60	i	?	i
O=C(CCl)Nc1ccc(-c2ccccc2)cc1	i	i	i	i	i	i
CCCn1c(=NC(=O)CS(=O)(=O)c2ccccc2)sc2cc(S(C)(=O)=O)ccc21	i	i	i	i	i	i
Cc1cccc(C(=O)NNS(=O)(=O)c2ccccc2[N+](=O)[O-])c1	i	i	i	i	?	?
Cc1ccc(Nc2ncc(C(=O)Nc3ccc(F)cc3F)c3ccccc23)cc1Cl	i	i	nt	i	i	nt
Cc1oc2ncn(CC(C)C)c(=O)c2c1C(=O)NCCCN(C)Cc1ccccc1	i	i	nt	i	i	nt
CCOc1nc(SC(C(C)=O)C(=O)Nc2ccccc2)nc(N(C)C)n1 (configuration not stated)	i	i	i	i	79µM	?
O=C(Nn1c(-c2ccc(Br)cc2)nc2ccccc2c1=O)c1cccnc1	nt	i	-56	i	35µM	?
CCOc1ccc(NC(=O)Nc2ccc3nsnc3c2)cc1	i	i	i	i	i	?
Cc1oc2c(c1C(=O)O)C(=O)c1ccccc1C2=O	i	i	i	i	i	i
CN1c2ccsc2/C(=N/Nc2ccccc2)CS1(=O)=O	?	?	i	i	56µM	?
CCS(=O)(=O)C1=NSC2=NC(=O)/C(=C\c3ccc(OC(=O)c4ccco4)c(OC)c3)C(=N)N21	i	i	-66	i	i	?
COc1cc(/C=N/NC(=O)c2cccc(N3CCCC3=O)c2)ccc1O	i	i	i	i	i	i
CCC(C)NCCCCOc1ccc(Br)cc1 (configuration not stated)	?	?	i	i	1.58µM	i
COc1cccc(NS(=O)(=O)c2ccc3c(c2)CCC(=O)N3)c1	nt	nt	nt	nt	i	nt
N#CC1=C(N)SC(N)=C(C#N)C1c1ccnc2ccccc12	?	i	-74.3	i	56.2µM	?
CCN(c1ccccc1)S(=O)(=O)c1ccc(C(=O)N(CCCN(C)C)c2nc3cc4c(cc3s2)OCO4)cc1	i	?	i	i	40µM	i
Cc1ccc(CNc2ccc(N3CCOCC3)c(Cl)c2)cc1	40µM	?	i	i	?	i
CC1CC(=O)N(CC(=O)Nc2ccc(F)cc2F)c2ccccc2S1(=O)=O (configuration not stated)	i	i	i	i	i	i
COc1ccc(NCc2ccc([N+](=O)[O-])s2)c(OC)c1	32µM	18µM	i	i	40µM	i
COc1cnc(-c2ccccn2)nc1Sc1ccc(Cl)cc1	i	i	nt	i	?	i
O=C(CC(c1ccccc1)(c1ccccc1)c1ccccc1)N[C@@H](Cc1ccccc1)C(=O)O	i	i	i	i	i	i
COc1cccc(NC(=O)CSc2nnc(-c3ccco3)c(-c3ccco3)n2)c1	50µM	?	-63	?	45µM	13µM

Screens deposited in PubChem BioAssay by National Center for Advancing Translational Sciences (NCATS).
